The campaign covered roughly 5,500 compounds. About 2,000 (36%) were called active. Another 18% or so got no clear call; they are omitted. Cut-off read from the data, not from the text of the source: active = normalized growth mostly below about 0.91 (no sharp cut-off); inconclusive = no clear call, values can overlap the other calls; inactive = mostly above about 0.92. This is one part of the list.
Assay: chemical genetic growth profiling, strain panel (AID 1159580);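 note: tested at 20 µM; growth read once vehicle control cultures reached saturation at 30 °C; 1 = growth at the plate median or of vehicle wells; lower values mean less growth of the strain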
Details: growth OD

Measured: normalized growth

O=C(O)CF
inactive: S. cerevisiae deletion strains, locus YJR043C, strain POL32, active compounds read low 0.984 | S. cerevisiae deletion strains, locus YJR075W, strain HOC1, active compounds read low 0.992 | S. cerevisiae deletion strains, locus YKL009W, strain mrt4, active compounds read low 0.915 | S. cerevisiae deletion strains, locus YKL068W, active compounds read low 1.01 | S. cerevisiae deletion strains, locus YKL085W, strain MDH1 (second series), active compounds read low 1 | S. cerevisiae deletion strains, locus YKL085W, strain MDH1, active compounds read low 1 | S. cerevisiae deletion strains, locus YKL160W, strain elf1, active compounds read low 0.988 | S. cerevisiae deletion strains, locus YKL190W, strain CNB1, active compounds read low 1 | S. cerevisiae deletion strains, locus YKR001C, strain vps1, active compounds read low 0.976 | S. cerevisiae deletion strains, locus YKR026C, strain gcn3, active compounds read low 1.03 | S. cerevisiae deletion strains, locus YKR091W, strain srl3, active compounds read low 1.02 | S. cerevisiae deletion strains, locus YLL001W, strain dnm1, active compounds read low 1.02 | S. cerevisiae deletion strains, locus YLL026W, active compounds read low 1.01 | S. cerevisiae deletion strains, locus YLL041C, strain sdh2, active compounds read low 1.03 | S. cerevisiae deletion strains, locus YLR027C, strain aat2, active compounds read low 1.01 | S. cerevisiae deletion strains, locus YLR039C, strain RIC1, active compounds read low 0.997 | S. cerevisiae deletion strains, locus YLR058C, strain SHM2, active compounds read low 0.993 | S. cerevisiae deletion strains, locus YLR102C, strain apc9, active compounds read low 0.99 | S. cerevisiae deletion strains, locus YLR221C, strain rsa3, active compounds read low 1.03 | S. cerevisiae deletion strains, locus YLR258W, strain gsy2, active compounds read low 1.04 | S. cerevisiae deletion strains, locus YLR262C, strain YPT6 (second series), active compounds read low 1.04 | S. cerevisiae deletion strains, locus YLR262C, strain YPT6, active compounds read low 1.01 | S. cerevisiae deletion strains, locus YLR268W, strain sec22, active compounds read low 0.974 | S. cerevisiae deletion strains, locus YLR320W, strain mms22, active compounds read low 1.04 | S. cerevisiae deletion strains, locus YLR330W, strain CHS5, active compounds read low 0.991 | S. cerevisiae deletion strains, locus YLR342W, strain FKS1 (second series), active compounds read low 0.989 | S. cerevisiae deletion strains, locus YLR342W, strain FKS1, active compounds read low 1.02 | S. cerevisiae deletion strains, locus YLR357W, strain rsc2, active compounds read low 1.02 | S. cerevisiae deletion strains, locus YLR370C, strain arc18, active compounds read low 1.04 | S. cerevisiae deletion strains, locus YLR371W, strain rom2, active compounds read low 0.968 | S. cerevisiae deletion strains, locus YLR384C, strain iki3, active compounds read low 1.02 | S. cerevisiae deletion strains, locus YLR418C, strain cdc73, active compounds read low 1.04 | S. cerevisiae deletion strains, locus YML016C, strain PPZ1, active compounds read low 0.99 | S. cerevisiae deletion strains, locus YML032C, strain rad52, active compounds read low 0.947 | S. cerevisiae deletion strains, locus YML120C, strain ndi1, active compounds read low 1.04 | S. cerevisiae deletion strains, locus YML124C, strain tub3, active compounds read low 0.985 | S. cerevisiae deletion strains, locus YMR058W, strain fet3, active compounds read low 1.02 | S. cerevisiae deletion strains, locus YMR078C, strain ctf18, active compounds read low 0.984 | S. cerevisiae deletion strains, locus YMR125W, strain sto1, active compounds read low 0.986 | S. cerevisiae deletion strains, locus YMR129W, active compounds read low 1.02 | S. cerevisiae deletion strains, locus YMR205C, strain PFK2, active compounds read low 1.02 | S. cerevisiae deletion strains, locus YMR223W, strain ubp8, active compounds read low 0.94 | S. cerevisiae deletion strains, locus YMR231W, strain pep5, active compounds read low 1.02 | S. cerevisiae deletion strains, locus YMR263W, strain SAP30, active compounds read low 1.02 | S. cerevisiae deletion strains, locus YMR307W, strain GAS1, active compounds read low 0.945 | S. cerevisiae deletion strains, locus YNL067W, strain RPL9B, active compounds read low 1.02 | S. cerevisiae deletion strains, locus YNL071W, strain lat1, active compounds read low 1.03 | S. cerevisiae deletion strains, locus YNL128W, strain TEP1, active compounds read low 1.01 | S. cerevisiae deletion strains, locus YNL153C, strain GIM3, active compounds read low 1.04 | S. cerevisiae deletion strains, locus YNL209W, strain ssb2, active compounds read low 1.02 | S. cerevisiae deletion strains, locus YNL233W, strain BNI4, active compounds read low 1.02 | S. cerevisiae deletion strains, locus YNL248C, strain rpa49, active compounds read low 0.972 | S. cerevisiae deletion strains, locus YNL250W, strain rad50, active compounds read low 0.987 | S. cerevisiae deletion strains, locus YNL271C, strain bni1, active compounds read low 0.985 | S. cerevisiae deletion strains, locus YNL298W, strain CLA4, active compounds read low 0.94 | S. cerevisiae deletion strains, locus YNL307C, strain MCK1, active compounds read low 0.954 | S. cerevisiae deletion strains, locus YNL322C, strain KRE1 (second series), active compounds read low 1.02 | S. cerevisiae deletion strains, locus YNL322C, strain KRE1, active compounds read low 1 | S. cerevisiae deletion strains, locus YNR049C, strain mso1, active compounds read low 1.02 | S. cerevisiae deletion strains, locus YNR052C, strain pop2, active compounds read low 0.949 | S. cerevisiae deletion strains, locus YOL006C, strain TOP1, active compounds read low 0.988 | S. cerevisiae deletion strains, locus YOL012C, strain htz1 1.93 | S. cerevisiae deletion strains, locus YOL147C, strain pex11, active compounds read low 0.993 | S. cerevisiae deletion strains, locus YOR001W, strain rrp6, active compounds read low 1.03 | S. cerevisiae deletion strains, locus YOR061W, strain CKA2, active compounds read low 0.975 | S. cerevisiae deletion strains, locus YOR069W, strain VPS5, active compounds read low 0.99 | S. cerevisiae deletion strains, locus YOR070C, strain gyp1, active compounds read low 1.02 | S. cerevisiae deletion strains, locus YOR080W, strain dia2, active compounds read low 1.02 | S. cerevisiae deletion strains, locus YOR083W, strain WHI5, active compounds read low 0.992 | S. cerevisiae deletion strains, locus YOR106W, strain vam3, active compounds read low 0.998 | S. cerevisiae deletion strains, locus YOR136W, strain idh2, active compounds read low 0.978 | S. cerevisiae deletion strains, locus YOR144C, strain elg1, active compounds read low 0.987 | S. cerevisiae deletion strains, locus YOR265W, strain rbl2, active compounds read low 1.02 | S. cerevisiae deletion strains, locus YOR270C, strain vph1, active compounds read low 1.02 | S. cerevisiae deletion strains, locus YOR290C, strain snf2, active compounds read low 1.02 | S. cerevisiae deletion strains, locus YOR316C, strain cot1, active compounds read low 0.984 | S. cerevisiae deletion strains, locus YPL051W, strain arl3, active compounds read low 1 | S. cerevisiae deletion strains, locus YPL055C, strain LGE1, active compounds read low 1.04 | S. cerevisiae deletion strains, locus YPL078C, strain atp4, active compounds read low 0.982 | S. cerevisiae deletion strains, locus YPL106C, strain sse1, active compounds read low 1.06 | S. cerevisiae deletion strains, locus YPL240C, strain hsp82, active compounds read low 1.02 | S. cerevisiae deletion strains, locus YPL241C, strain CIN2, active compounds read low 0.998 | S. cerevisiae deletion strains, locus YPR119W, strain clb2, active compounds read low 1 | S. cerevisiae deletion strains, locus YPR141C, strain kar3, active compounds read low 0.993 | S. cerevisiae deletion strains, locus YPR163C, strain tif3, active compounds read low 0.993 | S. cerevisiae deletion strains, locus YPR167C, strain met16, active compounds read low 0.99 | S. cerevisiae deletion strains, strain wtn01, active compounds read low 0.992 | S. cerevisiae strains, strain wild type, active compounds read low 0.999
active: S. cerevisiae deletion strains, locus YOR184W, strain ser1, active compounds read low 0.872

Source: PubChem BioAssay AID1159580 (chemical genetic matrix, 2015)
